Sampled rows, rich in hits. Any-hit rate of the full collection: about 3.4%.
GPR151 activ: activators of human GPR151, primary screen, cell-based, PathHunter beta-arrestin, luminescence; 650,000 tested, 1% active; activation, % at 11.2 µM; G-protein coupled receptor 151 (Homo sapiens), Q8TDV0; AID 1508602, 2020; PathHunter beta-arrestin GPR151 cells; in the data active = activation above about 4.9%
MITF inh: MITF inhibitors, primary screen, biochemical, AlphaScreen, human. Microphthalmia-associated transcription factor (Homo sapiens), O75030. AlphaScreen MITF homodimerization, bead proximity signal. inhibition, % at 2.6 µM. 650,000 tested, 0.91% active. AID 1259374, 2018; in the data active = inhibition above about 50%
TEAD-YAP inh: TEAD-YAP interaction inhibition, primary screen, TEAD-YAP interaction inhibitor project, luminescence, HEK-TIYL cells. inhibition, % at 9.12 µM. TEAD-Gal4/YAP UAS-luciferase luminescence. 640,000 tested, 1.4% active; in the data active = inhibition above about 32%
FBW7 activator: FBW7 E3 ligase activators, primary screen, biochemical, AlphaScreen, human. AID 1259310, 2017. AlphaScreen FBW7–phospho-cyclin E peptide binding, activator screen. normalized activity (activation), % at 26.1 µM. 650,000 tested, 0.13% active; in the data active = normalized activity above about 1.9%;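 also: purified mutant Fbw7 with reduced substrate affinity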
Target sequence (Q969H0 whole entry, looked up): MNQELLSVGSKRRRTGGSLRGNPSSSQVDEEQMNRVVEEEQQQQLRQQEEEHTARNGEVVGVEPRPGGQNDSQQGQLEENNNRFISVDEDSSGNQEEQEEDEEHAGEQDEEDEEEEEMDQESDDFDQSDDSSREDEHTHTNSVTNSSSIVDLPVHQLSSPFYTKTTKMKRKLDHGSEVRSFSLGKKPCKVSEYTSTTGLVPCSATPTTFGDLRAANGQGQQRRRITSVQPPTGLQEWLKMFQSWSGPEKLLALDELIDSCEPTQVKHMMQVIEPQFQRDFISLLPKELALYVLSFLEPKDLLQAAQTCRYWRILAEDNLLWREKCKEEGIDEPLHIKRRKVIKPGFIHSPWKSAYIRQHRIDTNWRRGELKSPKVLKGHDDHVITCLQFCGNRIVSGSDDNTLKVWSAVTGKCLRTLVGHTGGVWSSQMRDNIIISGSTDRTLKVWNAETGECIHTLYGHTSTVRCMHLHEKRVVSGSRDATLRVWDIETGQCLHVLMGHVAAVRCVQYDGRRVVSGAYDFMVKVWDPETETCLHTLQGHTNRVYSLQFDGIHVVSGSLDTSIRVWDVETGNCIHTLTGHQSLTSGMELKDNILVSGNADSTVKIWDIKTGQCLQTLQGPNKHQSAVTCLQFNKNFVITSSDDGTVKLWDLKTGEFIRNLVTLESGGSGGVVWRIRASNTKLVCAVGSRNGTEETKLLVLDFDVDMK
GPR151 confirm: GPR151 activators, triplicate retest, confirmation, cell-based, PathHunter beta-arrestin, luminescence; GPR151 PathHunter beta-arrestin cells, 90 min; % of EA-reagent control over plate median; 6,700 tested, under 10 active; activation, % at 11.2 µM; shares compounds with GPR151 activ; AID 1508609, 2020;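 active = mean percent activation across replicates above the confirmation screen cutoff of 4.91%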
GPR119 counter: GPR119 activators in beta-arrestin cells, counter-screen for GPR151 activator project, cell-based, PathHunter beta-arrestin, luminescence, triplicate | shares compounds with GPR151 activ | 90 min; 0 = compound-well median, 100 = enzyme-acceptor control | activation, % at 11.2 µM | 6,700 tested, 0.3% active | AID 1508611, 2020;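 active = mean percent activation in the counterscreen above 29.09%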;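 also: counterscreen on off-target GPR119 to flag nonselective hits from the GPR151 activator screen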
A number is an active result; . = inactive; / = not tested or not shown.

SMILES | GPR151 activ | MITF inh | TEAD-YAP inh | FBW7 activator | GPR151 confirm | GPR119 counter
O=S(c1cc(Cl)cc(Cl)c1O)c1cc(Cl)cc(Cl)c1O | 6.9 | . | . | . | . | .
CCOc1cc(CN2CCCC(CNC(=O)c3cccs3)C2)ccc1OC (configuration not stated) | . | . | . | . | / | /
Cc1cccc2sc(N(Cc3ccccn3)C(=O)CCOc3ccccc3)nc12 | 5.8 | . | . | . | . | .
CC1(C)Cc2cccc(OCC(=O)NC3=NCCS3)c2O1 | 5.9 | . | . | . | . | .
Cn1nccc1Nc1cccc(C(=O)NCCOc2ccccc2)n1 | 10.9 | . | . | . | . | .
O=C(COc1ccc(F)cc1)Nc1nccs1 | . | . | . | . | / | /
COCCn1c(C)cc(C2=NNC(=Nc3ccccc3)SC2)c1C | 11 | . | 57 | . | . | .
COc1ccc(/C=C2\C(=O)N(c3cccc(Cl)c3)N=C2C)cc1[N+](=O)[O-] | . | . | . | . | / | /
COc1ccc(/C=C2\NC(=S)N(c3ccccc3)C2=O)cc1 | . | . | . | . | / | /
COc1cccc(CC2(CO)CCN(Cc3cccn3-c3ncccn3)CC2)c1 | 12.1 | . | . | . | . | .
O=C(Cc1ccccc1)NCC(=O)OCc1ccccc1 | 6.3 | . | . | . | . | .
CCc1ccc(CN2CCN(S(C)(=O)=O)CC2)cc1 | . | . | . | . | / | /
Cc1ccc(CNC(=O)COc2ccccc2C)cc1 | 7.4 | . | . | . | . | .
CC(C)C(=O)Nc1nnc(Cc2ccc(Cl)cc2)s1 | . | . | . | . | / | /
O=C(CSCc1ccc([N+](=O)[O-])cc1)N1CCN(c2cccc(Cl)c2)CC1 | 13 | . | . | . | . | .
CC(C(=O)O/N=C(\N)c1ccccc1)c1ccc([N+](=O)[O-])cc1 (configuration not stated) | . | . | . | . | / | /
CCN(CC(=O)Nc1ccc(NC(C)=O)cc1)S(=O)(=O)/C=C/c1ccccc1 | 7.4 | . | . | . | . | .
Cc1cccc(N(CC(N)=O)C2SC(=O)N(Cc3cccc(C(=O)O)c3)C2=O)c1 (configuration not stated) | 11 | . | . | . | . | .
CCn1c(=O)c2ccccc2n2c(SCC(N)=O)nnc12 | 6.3 | . | . | . | . | .
Cc1cc(C)nc(NNS(=O)(=O)c2ccc(Cl)cc2)n1 | 5.9 | . | . | . | . | .
CCC(CC)CN1CCc2nnc(CCNC(=O)COc3ccccc3)n2CC1 | 5.1 | . | . | . | . | .
CC(=O)c1ccc(NC(=O)CSc2ccc(C)cc2)cc1 | 5.5 | . | . | . | . | .
CCOC(=O)c1ccccc1NC(=O)Nc1ccc(F)cc1 | 7.5 | . | . | . | . | .
CC(=O)Nc1ccc(Nc2cc(C)nc(Nc3ccc4ncccc4c3)n2)cc1 | . | . | . | . | / | /
Cc1cc(Cl)ccc1NC(=O)Cc1ccc([N+](=O)[O-])cc1 | . | . | . | . | / | /
SMILES | GPR151 activ | MITF inh | TEAD-YAP inh | FBW7 activator | GPR151 confirm | GPR119 counter
O=C(CSc1ncccn1)NCc1cccc(C(F)(F)F)c1 | 5.8 | . | . | . | . | .
COc1ccc(C2C(C#N)=C(N)Oc3c2c(C)nn3-c2ccccc2)cc1OC (configuration not stated) | . | . | . | . | / | /
COc1ccc(OC)c(CN2CCN(C(=O)c3cccc4ccccc34)CC2)c1 | . | . | . | . | / | /
O=C(CN1C(C(=O)c2ccccc2)=C(N2CCCCC2)c2ccccc2S1(=O)=O)c1ccccc1 | . | . | . | . | / | /
C=CCNC(=O)/C(C#N)=C/c1ccccc1OC | . | . | . | . | / | /
CC(C)(C)n1nc2c(c1NC(=O)c1cccc(F)c1)CSC2 | . | . | . | . | / | /
CCn1ccnc1CN1CCN(Cc2ccc(F)cc2)C(CCO)C1 (configuration not stated) | 13 | . | . | . | . | .
O=C(CCSc1ccccc1)Nc1nc2ccccc2s1 | 5.0 | . | . | . | . | .
COC(=O)c1cccc(NC(=O)c2sc3nc4ccccc4cc3c2N)c1 | . | . | . | . | / | /
CCSc1ccccc1C(=O)Nc1ccncc1 | 5.0 | . | . | . | . | .
COc1ccc(/C=C(\C#N)C(=O)Nc2ccccn2)cc1 | 5.1 | . | . | . | . | .
CCOC(=O)/C(N=Nc1cc(Cl)c(OC)cc1OC)=C(\C)O | 4.9 | . | . | . | . | .
Cc1ccc(NC(=O)CSc2n[nH]c(N)n2)c(C)c1 | . | . | . | . | / | /
O=C1OC(c2ccc(-c3ccccc3)cc2)=N/C1=C\c1cccc(F)c1 | . | . | . | . | / | /
Cc1ccc(CN(c2ccc(C(=O)O)cc2)S(C)(=O)=O)cc1 | . | . | . | . | / | /
O=C(/C=C/c1cccc(Cl)c1)Nc1ccncc1 | 24 | . | . | . | . | .
CCC(c1ccccc1)c1nnc(NC(=O)c2cccc(Br)c2)s1 (configuration not stated) | . | . | . | . | / | /
O=[N+]([O-])c1ccccc1OCCN1CCCC1 | . | . | . | . | / | /
O=C(Cn1c(=O)oc2ccccc21)NCc1cccc(F)c1 | 9.5 | . | . | . | . | .
Cc1cc(C(=O)N/N=C/c2ccccc2O)n[nH]1 | . | . | . | . | / | /
Cc1ccc(SCC(=O)Nc2cccc(F)c2)cc1 | 6.4 | . | . | . | . | .
Cc1ccc(-c2nc3ccccc3c(=O)n2NC(=O)c2ccco2)cc1C | 5.4 | . | . | . | . | .
CCn1cc(Br)c(C(=O)Nc2cccc(SC)c2)n1 | 6.4 | . | . | . | . | .
O=C(/C=C/c1c(F)cccc1Cl)n1cccn1 | . | . | . | . | / | /
O=c1/c(=C\c2ccccc2[N+](=O)[O-])sc2nc(-c3ccc(F)cc3)nn12 | . | . | . | . | / | /
Cc1sc2nc(C)n(C3CCN(C(=O)c4cc(C(C)(C)C)nn4C)CC3)c(=O)c2c1C | . | . | . | . | / | /
COc1ccc(CCN2C(=O)CCC2CCNCc2cccc(C(F)(F)F)c2)cc1 (configuration not stated) | 12 | . | . | . | . | .
CCCN(CCC)CCN1C(=O)C2C(C(=O)Nc3ccc(F)c(Cl)c3)C3C=CC2(O3)C1C(=O)NC1CCCC(C)C1C (configuration not stated) | 6.9 | . | . | . | . | .

Source: PubChem (The Scripps Research Institute Molecular Screening Center)
